The supplement of paper PMC11732987, “Enantioselective OTUD7B fragment discovery through chemoproteomics screening and high-throughput optimisation” (Communications Chemistry, 2025)

Legend:
Assay in all cases: log2 ratio of Biotin-Ahx-Ub-VS probe labelling (fragment/DMSO); higher = less target engagement (more negative = stronger competition), active = hit call of the paper (q ≤ 0.05, log2 ratio ≤ -1)
Settings in all cases: compound concentration: 200 uM; treatment time: 3 h
ALG13 = target: T1, ALG13 (UniProt Q9NP73)
T1 sequence (whole entry): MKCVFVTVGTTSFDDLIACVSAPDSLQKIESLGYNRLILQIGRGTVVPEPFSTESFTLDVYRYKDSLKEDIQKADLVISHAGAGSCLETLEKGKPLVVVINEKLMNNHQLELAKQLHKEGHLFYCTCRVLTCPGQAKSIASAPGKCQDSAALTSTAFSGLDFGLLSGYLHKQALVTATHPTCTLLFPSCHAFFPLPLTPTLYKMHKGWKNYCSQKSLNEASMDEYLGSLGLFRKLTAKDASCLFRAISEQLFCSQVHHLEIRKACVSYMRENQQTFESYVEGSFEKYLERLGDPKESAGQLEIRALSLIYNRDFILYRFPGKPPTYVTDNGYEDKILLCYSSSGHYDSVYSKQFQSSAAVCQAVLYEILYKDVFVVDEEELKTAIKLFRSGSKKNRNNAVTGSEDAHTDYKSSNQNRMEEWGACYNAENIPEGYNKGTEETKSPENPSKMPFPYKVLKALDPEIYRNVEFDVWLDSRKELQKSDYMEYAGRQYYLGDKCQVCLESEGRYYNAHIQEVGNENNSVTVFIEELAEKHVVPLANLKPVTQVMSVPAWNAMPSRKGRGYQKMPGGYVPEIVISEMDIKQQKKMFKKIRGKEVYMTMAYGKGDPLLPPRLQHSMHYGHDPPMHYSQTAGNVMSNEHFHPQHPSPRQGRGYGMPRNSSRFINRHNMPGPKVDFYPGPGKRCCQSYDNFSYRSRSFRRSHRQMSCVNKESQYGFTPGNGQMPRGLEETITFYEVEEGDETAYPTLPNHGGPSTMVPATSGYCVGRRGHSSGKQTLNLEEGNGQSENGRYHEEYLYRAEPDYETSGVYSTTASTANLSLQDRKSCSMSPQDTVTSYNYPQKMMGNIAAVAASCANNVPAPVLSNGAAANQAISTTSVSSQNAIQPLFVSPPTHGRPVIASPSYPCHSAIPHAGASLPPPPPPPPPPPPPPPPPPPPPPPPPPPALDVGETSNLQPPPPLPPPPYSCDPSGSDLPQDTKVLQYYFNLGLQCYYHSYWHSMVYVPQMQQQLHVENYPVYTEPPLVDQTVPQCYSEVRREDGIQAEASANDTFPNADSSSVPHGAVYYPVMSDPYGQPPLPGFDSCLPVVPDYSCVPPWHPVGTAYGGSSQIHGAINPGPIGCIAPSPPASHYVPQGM
Method in brief: (§1)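 Average log2 ratios of fragment over vehicle were obtained by unpaired t-test from global-median-normalised Spectronaut label-free quantities. Proteins with ≥2 unique peptides were included. HEK293T lysate (495 µg per sample) was treated in triplicate with fragment at 200 µM or vehicle for 3 h, then with Biotin-Ahx-Ub-VS at 0.5 µM final for 1 h, and labelled DUBs were NeutrAvidin-enriched and run by diaPASEF LC-MS/MS.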

ATXN3 = ATXN3 (UniProt P54252)
Method in brief: as §1

BAP1 = target: T2, BAP1 (UniProt Q92560)
T2 sequence (whole entry): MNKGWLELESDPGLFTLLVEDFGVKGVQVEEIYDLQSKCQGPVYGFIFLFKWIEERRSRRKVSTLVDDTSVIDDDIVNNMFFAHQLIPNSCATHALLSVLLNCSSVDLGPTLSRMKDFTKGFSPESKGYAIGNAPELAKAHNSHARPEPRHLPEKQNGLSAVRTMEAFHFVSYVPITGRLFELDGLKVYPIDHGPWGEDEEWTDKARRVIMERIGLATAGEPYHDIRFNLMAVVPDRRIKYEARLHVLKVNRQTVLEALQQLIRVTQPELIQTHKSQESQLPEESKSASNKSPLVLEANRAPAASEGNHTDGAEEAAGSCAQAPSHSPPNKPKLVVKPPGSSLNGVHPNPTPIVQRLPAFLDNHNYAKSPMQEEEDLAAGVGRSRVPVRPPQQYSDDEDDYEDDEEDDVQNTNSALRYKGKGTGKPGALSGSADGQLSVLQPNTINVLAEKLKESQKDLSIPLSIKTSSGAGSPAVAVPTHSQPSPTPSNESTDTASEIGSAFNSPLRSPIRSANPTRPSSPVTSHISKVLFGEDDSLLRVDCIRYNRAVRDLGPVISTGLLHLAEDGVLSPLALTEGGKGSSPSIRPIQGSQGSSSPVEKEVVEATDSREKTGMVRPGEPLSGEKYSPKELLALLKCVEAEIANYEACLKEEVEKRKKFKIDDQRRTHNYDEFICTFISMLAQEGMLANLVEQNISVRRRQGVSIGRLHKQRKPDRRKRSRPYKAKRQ
Method in brief: as §1

EIF3F = EIF3F (UniProt O00303)
Method in brief: as §1

EIF3H = EIF3H (UniProt O15372)
Method in brief: as §1

FAM105A = target: T3, FAM105A (UniProt Q9NUU6)
T3 sequence (whole entry): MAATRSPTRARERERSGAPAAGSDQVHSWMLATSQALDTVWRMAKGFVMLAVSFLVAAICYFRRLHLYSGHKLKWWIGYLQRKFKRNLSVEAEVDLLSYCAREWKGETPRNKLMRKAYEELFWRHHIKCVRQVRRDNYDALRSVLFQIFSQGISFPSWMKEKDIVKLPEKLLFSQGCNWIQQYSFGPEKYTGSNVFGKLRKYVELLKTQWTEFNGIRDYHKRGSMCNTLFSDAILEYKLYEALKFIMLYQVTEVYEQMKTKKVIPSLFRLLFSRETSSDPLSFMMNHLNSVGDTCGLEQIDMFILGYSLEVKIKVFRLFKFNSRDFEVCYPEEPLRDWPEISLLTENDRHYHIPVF
Method in brief: as §1

OTUB1 = OTUB1 (UniProt Q96FW1)
Method in brief: as §1

OTUD4 = target: T4, OTUD4 (UniProt Q01804)
T4 sequence (whole entry): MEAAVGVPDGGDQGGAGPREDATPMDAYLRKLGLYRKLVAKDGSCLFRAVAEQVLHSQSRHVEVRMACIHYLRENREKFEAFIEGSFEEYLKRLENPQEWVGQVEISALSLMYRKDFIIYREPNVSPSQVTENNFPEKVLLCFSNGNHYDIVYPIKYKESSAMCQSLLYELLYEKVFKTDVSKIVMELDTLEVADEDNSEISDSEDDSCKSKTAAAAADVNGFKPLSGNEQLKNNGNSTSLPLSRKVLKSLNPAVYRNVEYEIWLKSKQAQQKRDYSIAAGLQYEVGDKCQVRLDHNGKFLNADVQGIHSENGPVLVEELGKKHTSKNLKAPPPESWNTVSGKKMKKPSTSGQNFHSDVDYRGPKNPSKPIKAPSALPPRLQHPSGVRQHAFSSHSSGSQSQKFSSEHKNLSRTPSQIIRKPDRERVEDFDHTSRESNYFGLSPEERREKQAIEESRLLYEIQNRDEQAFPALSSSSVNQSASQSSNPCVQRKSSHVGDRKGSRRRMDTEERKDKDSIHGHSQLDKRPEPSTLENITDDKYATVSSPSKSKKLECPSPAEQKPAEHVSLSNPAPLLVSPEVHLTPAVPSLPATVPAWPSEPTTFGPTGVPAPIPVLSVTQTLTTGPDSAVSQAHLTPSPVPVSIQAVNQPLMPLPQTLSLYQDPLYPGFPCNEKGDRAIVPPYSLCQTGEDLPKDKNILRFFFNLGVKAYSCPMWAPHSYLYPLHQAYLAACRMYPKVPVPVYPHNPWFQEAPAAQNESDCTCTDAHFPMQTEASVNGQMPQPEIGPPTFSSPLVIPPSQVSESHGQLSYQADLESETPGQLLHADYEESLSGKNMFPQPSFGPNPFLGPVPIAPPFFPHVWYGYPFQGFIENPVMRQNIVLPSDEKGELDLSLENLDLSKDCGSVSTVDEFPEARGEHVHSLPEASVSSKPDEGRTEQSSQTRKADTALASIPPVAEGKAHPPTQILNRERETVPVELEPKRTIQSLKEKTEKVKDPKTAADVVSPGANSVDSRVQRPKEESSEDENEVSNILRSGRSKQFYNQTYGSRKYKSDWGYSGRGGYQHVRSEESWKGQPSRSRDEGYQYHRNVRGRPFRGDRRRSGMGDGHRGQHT
Method in brief: as §1

OTUD5 = target: T5, OTUD5 (UniProt Q96G74)
T5 sequence (whole entry): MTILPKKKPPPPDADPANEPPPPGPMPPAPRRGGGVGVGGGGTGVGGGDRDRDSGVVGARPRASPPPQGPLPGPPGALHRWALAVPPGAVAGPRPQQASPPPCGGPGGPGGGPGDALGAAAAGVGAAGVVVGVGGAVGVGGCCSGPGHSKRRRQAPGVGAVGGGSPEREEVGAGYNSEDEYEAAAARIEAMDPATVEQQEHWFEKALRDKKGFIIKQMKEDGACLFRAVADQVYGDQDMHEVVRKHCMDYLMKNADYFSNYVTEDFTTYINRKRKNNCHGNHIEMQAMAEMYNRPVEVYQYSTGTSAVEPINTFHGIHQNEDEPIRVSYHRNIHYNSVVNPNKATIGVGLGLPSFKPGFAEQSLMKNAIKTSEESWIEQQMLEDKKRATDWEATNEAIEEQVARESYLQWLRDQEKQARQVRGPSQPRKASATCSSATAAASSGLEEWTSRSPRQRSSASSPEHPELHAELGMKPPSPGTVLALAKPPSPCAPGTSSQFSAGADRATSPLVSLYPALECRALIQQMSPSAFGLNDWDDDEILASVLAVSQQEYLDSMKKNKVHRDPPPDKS
Method in brief: as §1

Measured: log2 ratio of Biotin-Ahx-Ub-VS probe labelling

ATXN3, sequence (P54252 whole entry): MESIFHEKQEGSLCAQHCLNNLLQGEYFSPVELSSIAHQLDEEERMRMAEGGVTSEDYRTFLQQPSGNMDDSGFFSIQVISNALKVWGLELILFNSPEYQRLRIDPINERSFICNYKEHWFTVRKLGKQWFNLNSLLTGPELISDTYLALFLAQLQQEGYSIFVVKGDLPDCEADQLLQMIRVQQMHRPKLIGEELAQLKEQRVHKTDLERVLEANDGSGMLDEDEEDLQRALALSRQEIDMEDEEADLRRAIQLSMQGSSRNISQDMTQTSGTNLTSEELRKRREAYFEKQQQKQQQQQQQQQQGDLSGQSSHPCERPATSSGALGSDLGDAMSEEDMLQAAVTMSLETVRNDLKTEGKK
EIF3F, sequence (O00303 whole entry): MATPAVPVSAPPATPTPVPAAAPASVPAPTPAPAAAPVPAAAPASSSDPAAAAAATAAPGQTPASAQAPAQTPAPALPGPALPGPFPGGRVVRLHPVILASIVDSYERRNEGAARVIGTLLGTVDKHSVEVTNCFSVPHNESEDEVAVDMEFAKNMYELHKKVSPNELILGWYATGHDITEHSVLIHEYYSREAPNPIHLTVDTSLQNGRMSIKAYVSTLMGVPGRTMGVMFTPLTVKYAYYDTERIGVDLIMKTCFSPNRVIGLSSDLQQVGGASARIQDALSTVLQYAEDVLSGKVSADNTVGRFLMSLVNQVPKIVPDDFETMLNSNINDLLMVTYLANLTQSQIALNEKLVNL
OTUB1, sequence (Q96FW1 whole entry): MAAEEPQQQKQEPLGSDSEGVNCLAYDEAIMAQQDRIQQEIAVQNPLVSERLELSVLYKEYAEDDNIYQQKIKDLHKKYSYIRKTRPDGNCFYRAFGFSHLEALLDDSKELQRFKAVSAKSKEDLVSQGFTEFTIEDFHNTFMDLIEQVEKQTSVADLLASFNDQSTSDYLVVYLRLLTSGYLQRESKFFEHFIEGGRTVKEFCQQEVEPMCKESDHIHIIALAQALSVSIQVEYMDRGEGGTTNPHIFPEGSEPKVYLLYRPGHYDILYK
EIF3H, sequence (O15372 whole entry): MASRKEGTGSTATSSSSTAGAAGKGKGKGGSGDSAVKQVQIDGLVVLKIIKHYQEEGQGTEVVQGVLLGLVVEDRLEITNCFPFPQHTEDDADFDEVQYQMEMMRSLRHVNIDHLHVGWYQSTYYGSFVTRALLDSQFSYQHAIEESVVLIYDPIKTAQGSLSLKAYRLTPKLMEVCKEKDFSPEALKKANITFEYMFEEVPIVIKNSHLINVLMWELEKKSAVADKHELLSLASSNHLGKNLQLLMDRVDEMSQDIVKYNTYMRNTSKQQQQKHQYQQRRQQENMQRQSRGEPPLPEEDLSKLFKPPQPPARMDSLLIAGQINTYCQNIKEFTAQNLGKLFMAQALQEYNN

CCc1c[nH]c(CNC(=O)CCl)n1.Cl
inactive: ALG13 0.0285 | ATXN3 -0.421 | BAP1 -0.464 | EIF3F -1.13 | EIF3H 0.281 | FAM105A 0.0309 | OTUB1 -0.461 | OTUD4 -0.214 | OTUD5 -0.482
